Compounds without any hit were thinned out: in the full panel of roughly 79,000, 15% have a hit. Calls of active or inactive are those of the source. Rule as the data show it: active = growth inhibition above about 70%; inactive = the rest.
Assays:
[1] = NCI Yeast Anticancer Drug Screen. Data for the rad50 strain (AID 155);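 also: 0% = growth of vehicle-only cultures of the same strain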; details: S. cerevisiae rad50 strain growth inhibition, hits give high values
Procedure, shortened: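 Vehicle-treated cultures provide the reference for the growth inhibition reported for compound-exposed, repair-deficient yeast.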

[2] = NCI Yeast Anticancer Drug Screen. Data for the mec2-1 strain (AID 157); details: S. cerevisiae mec2-1 strain, hits give high values
Procedure, shortened: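 Growth inhibition is read against vehicle-treated controls after compound exposure of the mec2-1 yeast strain, which is defective in DNA damage repair or cell cycle control.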

[3] = NCI Yeast Anticancer Drug Screen. Data for the sgs1 mgt1 strain (AID 161);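 also: 0% = growth of cultures given vehicle only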; details: S. cerevisiae sgs1 mgt1 strain, hits give high values
Procedure, shortened: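 Yeast cells carrying a defined DNA-repair defect were exposed to test compounds. Growth inhibition was measured relative to vehicle-treated controls.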

[4] = NCI Yeast Anticancer Drug Screen. Data for the cln2 rad14 strain (AID 165);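 also: 0% = growth equal to vehicle treated cultures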; details: S. cerevisiae cln2 rad14 strain, hits give high values
Procedure, shortened: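 Growth inhibition, relative to vehicle-treated controls, is the read-out. The test organism is a yeast strain with defined genetic alterations, cln2 rad14.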

[5] = NCI Yeast Anticancer Drug Screen. Data for the bub3 strain (AID 167); details: S. cerevisiae bub3 mutant strain, hits give high values
Procedure, shortened: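 Mutant yeast screening strain plus compound; vehicle-treated cultures serve as the 0% inhibition reference.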

[6] = NCI Yeast Anticancer Drug Screen. Data for the mlh1 rad18 strain (AID 175); details: S. cerevisiae mlh1 rad18 strain growth inhibition, hits give high values
Procedure, shortened: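 Cells of a genetically altered yeast strain, deficient in DNA damage repair, were treated with compound. Their growth was then compared with that of vehicle-treated cultures to give inhibition.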

[7] = at 5.0 µM (retest, dose inferred, filed as 0.5)
[8] = at 50.0 µM (retest, dose inferred, filed as 5.0)

Measured: growth inhibition

Oc1ccc2ccccc2c1I
inactive: [1]; [7] 41% | [2]; [7] 42% | [6]; [7] 32% | [6]; [8] 55%
active: [1]; [8] 75% | [1]; at 50.0 µM 91.2% | [2]; [8] 75% | [2]; at 50.0 µM 92.7% | [3]; [7] 97% | [3]; [8] 99% | [3]; at 50.0 µM 93% | [4]; [7] 79% | [4]; [8] 99% | [4]; at 50.0 µM 92.6% | [5]; [7] 96% | [5]; [8] 98% | [5]; at 50.0 µM 91.7% | [6]; at 50.0 µM 90.8%

O=[N+]([O-])c1cc(Br)cc(Br)c1O
inactive: [1]; [7] -2% | [1]; [8] 19% | [1]; at 50.0 µM 61.6% | [2]; [7] 18% | [2]; [8] 45% | [2]; at 50.0 µM 49.6% | [3]; [7] 10% | [3]; [8] 38% | [3]; at 50.0 µM 40.4% | [4]; [7] 20% | [4]; [8] 41% | [5]; [7] -7% | [5]; [8] 30% | [6]; [7] 2% | [6]; [8] 56% | [6]; at 50.0 µM 68.4%
active: [4]; at 50.0 µM 82.7% | [5]; at 50.0 µM 75.8%

C/C(O)=c1\cc(C#N)c(=C(C#N)C#N)nc1C
inactive: [1]; [7] -4% | [1]; [8] -3% | [1]; at 50.0 µM 8.05% | [2]; [7] -2% | [2]; [8] 1% | [2]; at 50.0 µM -0.15% | [3]; [7] 2% | [3]; [8] 5% | [3]; at 50.0 µM 1.15% | [4]; [7] -1% | [4]; [8] -8% | [4]; at 50.0 µM -3% | [5]; [7] 3% | [5]; [8] 11% | [5]; at 50.0 µM 10.6% | [6]; [7] 0% | [6]; [8] 3% | [6]; at 50.0 µM 46.4%

CN1C=COC1N=C1CCCCC1 (stereo unspecified)
inactive: [1]; [7] 13% | [1]; [8] 10% | [1]; at 50.0 µM -24.2% | [2]; [7] -1% | [2]; [8] -5% | [2]; at 50.0 µM -7% | [3]; [7] -2% | [3]; [8] 17% | [3]; at 50.0 µM -5.2% | [4]; [7] 11% | [4]; [8] 0% | [4]; at 50.0 µM 16.6% | [5]; [7] 18% | [5]; [8] 10% | [5]; at 50.0 µM -13% | [6]; [7] -13% | [6]; [8] 6% | [6]; at 50.0 µM -32.1%

Cc1cc2nc3c(C)c4ccccc4c(C)n3c2cc1C
active: [1]; [7] 82% | [1]; [8] 93% | [1]; at 50.0 µM 80.8% | [2]; [8] 96% | [2]; at 50.0 µM 87.8% | [3]; [7] 72% | [3]; at 50.0 µM 85.3% | [4]; [7] 73% | [4]; [8] 94% | [4]; at 50.0 µM 83.4% | [5]; [7] 75% | [5]; [8] 94% | [5]; at 50.0 µM 86.4% | [6]; [7] 81% | [6]; [8] 95% | [6]; at 50.0 µM 79.3%
inactive: [2]; [7] 69% | [3]; [8] 50%

CCC(C)CNCCCCCNc1cc(OC)cc2cccnc12 (stereo unspecified)
inactive: [1]; [7] 37% | [1]; [8] 67% | [1]; at 50.0 µM 45.5% | [2]; [7] 35% | [2]; [8] 62% | [2]; at 50.0 µM 43.9% | [3]; [7] 38% | [3]; at 50.0 µM 66.5% | [4]; [7] 47% | [4]; [8] 57% | [4]; at 50.0 µM 48.2% | [5]; [7] 39% | [6]; [7] 29% | [6]; [8] 53%
active: [3]; [8] 87% | [5]; [8] 75% | [5]; at 50.0 µM 90.3% | [6]; at 50.0 µM 70.3%

COc1cccc2c1C(=O)c1c(O)c3c(c(O)c1C2=O)CC(O)(C(=O)CO)CC3OC1CC(N)C(I)C(C)O1 (stereo unspecified)
active: [1]; [7] 98% | [1]; [8] 98% | [1]; at 50.0 µM 89.5% | [2]; [7] 98% | [2]; [8] 99% | [2]; at 50.0 µM 88.8% | [3]; [7] 98% | [3]; [8] 98% | [3]; at 50.0 µM 85.8% | [4]; [7] 95% | [4]; [8] 98% | [4]; at 50.0 µM 87.4% | [5]; [7] 98% | [5]; [8] 98% | [5]; at 50.0 µM 83.8% | [6]; [7] 96% | [6]; [8] 97% | [6]; at 50.0 µM 91%

Oc1cc(Br)cc2cc(Cl)cnc12
active: [1]; [7] 99% | [1]; [8] 89% | [1]; at 50.0 µM 84.5% | [2]; [7] 97% | [2]; [8] 87% | [2]; at 50.0 µM 84.5% | [3]; [7] 98% | [3]; [8] 93% | [3]; at 50.0 µM 79.8% | [4]; [7] 98% | [4]; [8] 88% | [4]; at 50.0 µM 80% | [5]; [7] 98% | [5]; [8] 86% | [5]; at 50.0 µM 83.1% | [6]; [7] 98% | [6]; [8] 81% | [6]; at 50.0 µM 75.5%

CC(=O)Nc1ccc(/C=N\NC(=O)c2ccco2)cc1
inactive: [1]; [7] -5% | [1]; [8] 4% | [1]; at 50.0 µM -7.6% | [2]; [7] -10% | [2]; [8] -7% | [2]; at 50.0 µM -2.6% | [3]; [7] -4% | [3]; [8] 5% | [3]; at 50.0 µM -1.1% | [4]; [7] -13% | [4]; [8] 1% | [4]; at 50.0 µM -3.1% | [5]; [7] -8% | [5]; [8] -12% | [5]; at 50.0 µM -8.45% | [6]; [7] -2% | [6]; [8] -12% | [6]; at 50.0 µM 0.4%

OC(c1ccc(Cl)cc1)c1ccc(Cl)cc1
inactive: [1]; [7] -7% | [2]; [7] -11% | [3]; [7] -7% | [4]; [7] -17% | [5]; [7] -11% | [6]; [7] -6%
active: [1]; [8] 100% | [1]; at 50.0 µM 79% | [2]; [8] 100% | [2]; at 50.0 µM 98.2% | [3]; [8] 100% | [3]; at 50.0 µM 75.2% | [4]; [8] 100% | [4]; at 50.0 µM 85.3% | [5]; [8] 100% | [5]; at 50.0 µM 98.8% | [6]; [8] 99% | [6]; at 50.0 µM 85.2%

O=C(Nc1ccc(Cl)c(Cl)c1)Nc1cc(Cl)ccc1Oc1ccc(Cl)cc1S(=O)(=O)O
active: [1]; [8] 97% | [1]; at 50.0 µM 90.5% | [2]; [8] 99% | [2]; at 50.0 µM 93.5% | [3]; [8] 99% | [3]; at 50.0 µM 93.6% | [4]; [8] 99% | [4]; at 50.0 µM 92.2% | [5]; [8] 99% | [5]; at 50.0 µM 92.5% | [6]; [8] 98% | [6]; at 50.0 µM 91%
inactive: [1]; [7] 52% | [2]; [7] 32% | [3]; [7] 55% | [4]; [7] 35% | [5]; [7] 43% | [6]; [7] 61%

CCCCCCCSCC1C(=O)C23CC1CCC2C12COC(O)C1C(C)(C)C(O)CC2OC3=O (stereo unspecified)
active: [1]; [8] 98% | [1]; at 50.0 µM 91.7% | [2]; [8] 99% | [2]; at 50.0 µM 92.2% | [3]; [8] 98% | [3]; at 50.0 µM 92.2% | [4]; [8] 99% | [4]; at 50.0 µM 90% | [5]; [8] 99% | [5]; at 50.0 µM 89% | [6]; [8] 98%
inactive: [1]; [7] -19% | [2]; [7] 1% | [3]; [7] -11% | [4]; [7] 9% | [5]; [7] -4% | [6]; [7] -29% | [6]; at 50.0 µM 63.4%

Source: PubChem BioAssay (NCI)
